In PubChem BioAssay (NCI):
Compounds without any hit were thinned out: in the full panel of roughly 83,000, 20% have a hit.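 Results are percent growth after 48 hours of single-concentration exposure. 100 means growth as in untreated cells, lower positive values show inhibition; negative values down to -100 show cell death.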 A number with no mark means an inactive call. The source made the active and inactive calls. The calls were made as follows: active = growth percent below 10; inactive = the rest.

Columns and labels:
Assay in all cases: NCI-60 one-dose screen, 48 h (100 = growth as untreated, 0 = no growth, -100 = all killed)
Conditions in all cases: 10 µM unless noted
K-562 leukemia = system: K-562 leukemia
MDA-MB-231 breast = system: MDA-MB-231 breast
SF-268 CNS = system: SF-268 CNS
SF-295 CNS = system: SF-295 CNS
SF-539 CNS = system: SF-539 CNS
UACC-257 melanoma = system: UACC-257 melanoma
HCT-15 colon = system: HCT-15 colon
RXF 393 renal = system: RXF 393 renal
M14 melanoma = system: M14 melanoma
MALME-3M melanoma = system: MALME-3M melanoma

| Compound | growth (K-562 leukemia) | growth (MDA-MB-231 breast) | growth (SF-268 CNS) | growth (SF-295 CNS) | growth (SF-539 CNS) | growth (UACC-257 melanoma) | growth (HCT-15 colon) | growth (RXF 393 renal) | growth (M14 melanoma) | growth (MALME-3M melanoma) |
| --- | --- | --- | --- | --- | --- | --- | --- | --- | --- | --- |
| COc1cc(/C=C/C(=O)c2c(-c3ccc(F)cc3)nc3sc(C)nn23)cc(OC)c1OC | 2.54% (active) | 7.91% (active) | 16.6% | 49.6% | 21.2% | 46.6% | 15.9% |  |  |  |
| COC(=O)CC1=C(C)/C(=C/c2[nH]c(-c3ccc[nH]3)cc2OC)N=C1C | -23.6% (active) | -14.3% (active) | 22.7% | -46.6% (active) | -4.76% (active) | -8.53% (active) | 3.06% (active) | 8.29% (active) | 7.46% (active) |  |
| O=C(Nc1nc(-c2ccccc2)cs1)c1cc(O)c(O)c(O)c1 | 19.6% | 44% | 43.7% | 58.5% | 42% | 80.9% | 27.3% |  | 54.4% |  |
| COc1ccc(-c2csc(NC(=O)c3cc(O)c(O)c(O)c3)n2)cc1 | 44.8% | 56% | 54.5% | 73.4% | 62.7% | 87.3% | 30.4% |  | 63.2% |  |
| Cc1cc2c(C#N)n3c(c2cc1C)C(=O)C(c1ccccc1)Oc1ccccc1-3 (stereo not given) | 12.7% | 58.9% | 35.1% | 14.8% | 74% | 44.7% | 16.4% |  | 36.8% |  |
| N#Cc1cccc(/C=C(/C(=O)c2ccccc2)c2ccccc2)c1 | 1.89% (active) | 54.5% | 51.1% | 63.5% | 91.9% | 43.1% | 18.9% |  | 58.8% |  |
| C[N+]1(CCC[N+]2(C)C[C@@H]3[C@H](C2)[C@@H]2C=C[C@H]3C2)CCOCC1 (stereo not given in full) | 110% | 104% | 115% | 113% | 100% | 112% | 91.4% | 121% |  |  |
| Cn1cc(-c2nc(-c3c[nH]c4ncccc34)cs2)c2cccnc21 |  | 47.6% | 91.5% | 71.1% | 69.1% | 105% | 43.6% | 54.6% | 42.5% | 84.8% |
| O=C(C(=O)N1CCCCC1)c1ccc(OC2OC(CO)C(O)C(O)C2O)cc1 (stereo not given) |  | 110% | 105% | 125% | 100% | 106% | 108% | 104% | 99.1% | 101% |
| C=C(C)[C@@H]1C/C=C(/C=O)CC[C@@H]2O[C@@]2(C)CC/C=C(\C)CC1 | 136% | 111% | 112% |  | 105% | 141% | 105% | 104% | 115% |  |
| COc1cc2c(C#N)n3c(c2cc1OC)C(=O)C(c1ccccc1)Oc1ccccc1-3 (stereo not given) | 29.7% | 64.1% | 43% | 28.4% | 83.5% | 89.3% | 31.5% |  | 44.7% |  |
| COc1cc(/C=C/C(=O)Nc2ccc3c(c2)/C(=C\c2cccn2C)C(=O)N3)cc(OC)c1OC | 28.4% | 36.5% | 69.3% | 38.3% | 56.7% | 62% | 32.5% |  |  |  |
| COc1ccc(/C=N\Nc2ccc([N+](=O)[O-])cn2)cc1OC | 93.7% | -0.447% (active) | 73.3% | 35.4% | 32.1% | 67.6% | 95.8% | 51.6% | 110% |  |
| COc1cc2cn3c4ccc(O)cc4nc(N)c3c2cc1OC |  | 61.6% | 20.8% | 9.44% (active) | -18.3% (active) | 6.97% (active) | 31.4% | 9.93% (active) | -9.75% (active) | 31.2% |
| CCC1(c2ccccc2)Oc2ccccc2-n2c(C#N)c3ccccc3c2C1=O (stereo not given) | 86.7% | 98.5% | 101% | 93.3% | 105% | 90.5% | 94% |  |  |  |
| CC1(C)OC(=O)C(=Cc2ccccc2Br)C(=O)O1 | 87.4% | 109% | 104% | 99.7% | 91.9% | 95.3% | 88.6% |  | 88% |  |
| O=C(/C(=C/c1cccc([N+](=O)[O-])c1)c1ccccc1)c1ccccc1 | 4.03% (active) | 51.6% | 34.4% | 64.2% | 81.6% | 36.5% | 16.6% |  | 46.4% |  |
| O=C(/C=C/c1ccc(Cl)cc1)c1ccccc1 | 66.6% | 119% | 102% | 94.3% | 103% | 102% | 75.4% |  | 100% |  |
| COc1ccc2nc(NC(=O)c3cc(-c4ccc(F)cc4)n4nc(-c5ccccc5)cc4n3)sc2c1 | 93.5% | 72.8% |  | 61.6% | 66.6% | 80% | 90% | 118% |  |  |
| O=C(/C(=C/c1ccc([N+](=O)[O-])cc1)c1ccccc1)c1ccccc1 | 3.83% (active) | 53.6% | 27.8% | 67.5% | 83% | 41.1% | 14.6% |  | 51.6% |  |
| O=C1CCCN1C1CCN(Cc2cc3ccccc3[nH]c2=O)c2ccccc21 (stereo not given) |  | 92.6% | 94.7% | 72.3% | 97.2% | 114% | 92.4% | 99.4% | 86.1% | 76.4% |
| O=C(C(=O)N1CCOCC1)c1ccc(OC2OC(CO)C(O)C(O)C2O)cc1 (stereo not given) |  | 107% | 115% | 115% | 96.3% | 96.5% | 104% | 112% | 102% | 129% |
| N#Cc1c2ccccc2c2n1-c1ccccc1OC(c1ccccc1)C2=O (stereo not given) | 13% | 22.3% | 30.1% | 16.3% | 77.2% | 53.3% | 13.8% |  | 41.4% |  |
| Cc1c(C(N)=O)sc2ncn(CC(=O)Nc3ccc(Cl)cc3)c(=O)c12 | 96.8% | 108% | 119% |  | 108% | 148% | 117% | 105% | 103% |  |
| CCCCCCCC/C=C/CCCCCCCC1=NC(C)(C)CN1CC(C)O (stereo not given) |  | 30.5% | 55.5% | 32.4% | 29.2% | 87.2% | 18.3% | 14.7% | 31.8% | 68.5% |
| O=C1c2nsnc2C(=O)c2c(F)c(F)c(F)c(F)c21 |  | -68.2% (active) | -15.6% (active) | -37% (active) | -74.1% (active) | -97.3% (active) | -59.1% (active) | -96.4% (active) | -90.8% (active) | -45.9% (active) |
| Cn1cc(-c2csc(-c3cn(C)c4ncccc34)n2)c2cc(Br)cnc21 |  | 61.9% | 105% | 82.1% | 109% | 96.2% | 81.1% | 81.2% | 80.7% | 107% |
| Cn1cc(-c2csc(-c3cn(C)c4ncccc34)n2)c2cccnc21 |  | 93.7% | 106% | 98.3% | 99% | 99.8% | 90.6% | 98.4% | 96% | 106% |
| NNC(=O)C1CC2c3ccccc3C1c1ccccc12 (stereo not given) |  | 102% | 98.7% | 105% | 99% | 118% | 111% | 116% | 111% | 123% |
